# Screening data deposited in PubChem by several laboratories.
# Hits are enriched below; roughly 1.6% of the tested compounds scored in any of these assays.
# eIF4H inh = human eIF4H binding inhibitors, primary screen, translation initiation inhibitor project, biochemical, uHTS, fluorescence polarization; Eukaryotic translation initiation factor 4H (Homo sapiens), Q15056; eIF4H fluorescence polarization binding assay; inhibition, % at 35 µM; actives 0.94% (n = 290,000); AID 2012, 2009;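 note: calls also rest on retests at 20 µM and on dose response follow-up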
# eIF4E-4G inh = eIF4E–eIF4G protein interaction inhibitors, primary screen, biochemical, uHTS, TR-FRET, eIF4GI fragment; inhibition, % at 21.7 µM; Eukaryotic translation initiation factor 4E (Mus musculus) + Eukaryotic translation …; TR-FRET eIF4E-eIF4GI(517-606) binding, 2 h; actives 0.37% (n = 220,000);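 active = inhibition above about 30%, limit read from the data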;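 note: 0% = full FRET control wells and 100% = background wells lacking eIF4GI fragment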
# PERK inh = block of dimerizer-induced PERK translation repression, primary screen, PERK inhibitor project, CHO PERK-DD cells, SEAP luminescence, HTS; AID 1416, 2008; actives 0.17% (n = 220,000); inhibition, % at 5.6 µM; CHO PERK-DD fusion, SEAP luminescence translation reporter;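 active = inhibition above the mean inhibition of all tested compounds plus 3 SD, set separately per screening campaign, cut at about 2.9% in these data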;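 note: PERK kinase domain activated by AP20187 dimerizer at 100 nM; 0% = DMSO with dimerizer and 100% = rapamycin at 8.4 µM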
# PABP FP inh = PABP poly(A) RNA binding inhibitors, primary screen, biochemical, fluorescence polarization, uHTS; AID 2014, 2009; actives 1% (n = 290,000); Polyadenylate-binding protein 1 (Homo sapiens), P11940; inhibition, % at 35 µM;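 note: calls also rest on retests at 20 µM and on dose response follow-up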
# PABP1 MLLE inh = inhibitors of PABP1 MLLE–PAM2 peptide binding, primary screen, biochemical, fluorescence polarization, FITC-PAM2, GST-MLLE | Polyadenylate-binding protein 1 (Homo sapiens), P11940 | inhibition, % at 20 µM | actives 0.36% (n = 360,000); in the data active = inhibition above about 35%, passing the limit was not always enough;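 note: plate controls were DMSO wells with GST-MLLE for no effect and wells lacking GST-MLLE protein for full effect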
# * = called active by the depositor; ? = inconclusive; nt = no result given; + = active, no number; [ ] = dose if it differs, or a comment. Unless noted, the rule behind the calls is not given here.
SMILES,eIF4H inh,eIF4E-4G inh,PERK inh,PABP FP inh,PABP1 MLLE inh
Nn1c(SCC(=O)Nc2ccccc2Br)nnc1-c1ccco1,-15.3,nt,nt,34.6,2.0
CC1(C2CC2)NC(=O)N(CC(=O)Nc2ccccc2C#N)C1=O (stereo not drawn),nt,nt,nt,nt,16.5
CSc1c(C#N)c(N)nc2sc(C(=O)c3ccccc3)c(N)c12,84.9*,-11.9,-0.1,60.1*,11.0
COCCNC(=O)C1(C)CCCN(C(=O)c2ccc3snnc3c2)C1 (stereo not drawn),nt,nt,nt,nt,4.3
CC(C)(C)c1ccc(C(O)c2ncc(-c3ccccc3F)[nH]2)cc1 (stereo not drawn),nt,nt,nt,nt,-2.6
COCCn1c(C)cc(C(=O)CN2C(=O)C(=O)N(CCC3=CCCCC3)C2=O)c1C,nt,nt,nt,nt,9.5
OC(c1ccc(Cl)cc1)c1ncc(-c2ccc(Oc3ccccc3)cc2)[nH]1 (stereo not drawn),nt,nt,nt,nt,-10.7
CCC(C)Cn1c(C(C)C)nc2ccccc21 (stereo not drawn),-3.7,-2.2,0.5,-5.9,6.3
NC(=O)NC(=O)COC(=O)c1ccc(Cl)c(S(=O)(=O)N(Cc2ccccc2)c2ccc(Cl)cc2)c1,83.4,3.2,-1.2,16.3*,7.5
Cc1onc(-c2c(F)cccc2Cl)c1C(=O)NC(=S)Nc1c(C)n(C)n(-c2ccccc2)c1=O,-3.3,-0.4,-0.7,21.8,45.1*
O=c1cc(-c2ccc([N+](=O)[O-])cc2)nc2cc(-c3ccc(F)cc3)[nH]n12,63.0,13.1,0.7,+,8.4
CCOC(=O)CN1C(=O)S/C(=C\c2ccc(-c3cccc(C(=O)O)c3C)o2)C1=O,nt,nt,nt,nt,-12.4
O=C(CSc1nnc2ccccn12)NNC(=O)c1cccc(Cl)c1,nt,nt,nt,nt,-1.9
COC(=O)[C@@]1(C)[C@H]2C(=O)N(Cc3ccccc3)C(=O)[C@H]2[C@H]2CN=C(SC)N21,nt,nt,nt,nt,-20.0
COc1ccc(C(CNC(=O)c2nn(-c3ccccc3)c(=O)c3ccccc23)N2CCOCC2)cc1 (stereo not drawn),nt,nt,nt,nt,7.9
Cc1ccc(S(=O)(=O)CCSc2cccc(C(=O)Nc3ccccc3C(=O)O)c2)cc1,1.2,-3.0,0.1,-1.1,35.7*
C=CCn1c(COc2ccc(CC)cc2)nnc1SC/C(O)=C(\C#N)c1nc2ccccc2[nH]1,66.0*,3.9,0.3,53.6*,-91.2
O=C(Nc1ccc(Cl)cc1)c1nc[nH]c1C(=O)N1CCN(c2ccccc2)CC1,nt,nt,nt,nt,-5.1
COc1ccc(S(=O)(=O)N(C)[C@H]2C[C@H]3c4cc(N5CCN(C)CC5)ccc4CCN3C(=O)[C@H]2[C@H](C)O)cc1,nt,nt,nt,nt,-4.4
CN(C)c1ncc(C2=C(Cl)C(=O)C(N3CCCC3)=C(Cl)C2=O)s1,nt,53.1*[fluorescence artefact?],0.7,nt,41.1*
O=C(/C=C/c1ccc([N+](=O)[O-])cc1)/C=C/c1ccco1,60.8*,nt,nt,49.9*,-21.3
CC(=O)Nc1ccc(S(=O)(=O)O)c(OC(C)=O)c1,nt,nt,nt,nt,-2.7
COc1ccc(NC(=S)NC(C)Cc2cccs2)cc1 (stereo not drawn),107.8*,2.8,0.2,9.7*,-47.8
Cc1cc(C)c(C(=O)COC(=O)c2nn(C)c(=O)c3ccccc23)cc1C,nt,nt,nt,nt,2.8
COCCn1c(C)cc(C(=O)COC(=O)c2cccc(O)c2)c1C,4.3,-9.5,0.3,3.8,-4.6
SMILES,eIF4H inh,eIF4E-4G inh,PERK inh,PABP FP inh,PABP1 MLLE inh
Cc1c2ccccc2nc2c(F)c(NC(C)C)c(F)c(F)c12,82.3*,-0.7,-0.9,+,144.7
COc1ccc(CN2CC(=O)N3[C@H]4c5ccccc5OC[C@@H]4[C@H](c4ccccc4)[C@]3(C)C2=O)cc1,nt,nt,nt,nt,43.2*
COc1ccc(NC(=O)NC2(C(=O)N3CCCCC3)CCCCC2)cc1,-3.7,nt,nt,4.8,-1.4
O=C(CN1CCC(NC(=O)Nc2ccc(F)cc2)CC1)Nc1ccccc1[N+](=O)[O-],0.6,nt,nt,0.8,-9.7
COc1ccc([N+](=O)[O-])cc1/C=N/NC(=O)CNC(=O)C(c1ccccc1)c1ccccc1,83.8*,-4.5,-0.2,+,-2.8
CC(=O)Nc1ccc(S(=O)(=O)Nc2nnc(CC(C)(C)C)s2)cc1,-0.6,1.4,-1.0,4.7,42.8*
O=C(O)CN1C(=O)S/C(=C\c2ccc3c(c2)OCO3)C1=O,nt,nt,nt,nt,9.2
Cc1ccc(C(=O)NC(=S)NNS(=O)(=O)c2ccccc2)cc1,19.6,-7.6,1.1,7.1,41.1*
Nc1cccc(C2=Nc3cccc4cccc(c34)N2)c1,13.3,18.2,1.3,-3.6,2.5
COc1ccc(-n2c(Cc3cccn3C)nnc2SCC(=O)Nc2cccc(F)c2)cc1,1.0,62.2*[fluorescence artefact?],-1.5,6.0,-32.5
Cc1cc(-c2csc(N)n2)c(C)n1C,118.0*,3.9,0.8,106.9*,21.8
COc1ccc(C(=O)O)cc1S(=O)(=O)Nc1ccc(Oc2ccccc2)cc1,nt,nt,nt,nt,-1.9
COc1cc2c(ccc3cc(OC)c(OC)c(O)c32)cc1O,73.9*,24.1,nt,85.5*,8.7
CN(C(=O)CN1C(=O)NC2(CCc3ccccc32)C1=O)C1CCCCC1 (stereo not drawn),nt,nt,nt,nt,-14.2
Cc1cc(C)c(C)c(S(=O)(=O)NCC(=O)Nc2ccccc2F)c1C,-1.9,nt,nt,13.5,9.4
CN1CC=C2C(C#N)=C(N)C(C#N)(C#N)[C@H](c3ccoc3)[C@H]2C1,?,-5.4,0.4,?,138.6
O=C(O)c1ccc(-c2nc(-c3ccccc3)c(-c3cccs3)[nH]2)cc1,-1.0,1.4,4.3*,-0.7,2.1
CCN(CC(=O)NCc1ccc(Cl)cc1)CC(=O)Nc1ccc(C(N)=O)cc1,0.4*,2.7,-0.3,50.5,0.8
Cc1cc(C)cc(OCCNC(=O)C2CCN(S(=O)(=O)c3ccccc3)CC2)c1,-3.3,nt,nt,4.1,-10.6
COc1ccc(Cl)cc1NC(=O)CN(C)C(=O)CN1C(=O)NC(C)(c2ccc3ccccc3c2)C1=O (stereo not drawn),nt,nt,nt,nt,16.4
C[C@@H]1CN([C@H](C)CO)C(=O)CCCn2nncc2CO[C@H]1CN(C)C(=O)NC1CCCCC1,nt,nt,nt,nt,-16.8
COc1ccc(NS(=O)(=O)c2cccs2)cn1,0.4,-1.9,0.2,3.1,4.6
O=C(O)c1ccc(-c2ccc(/C=C3\NC(=O)N(Cc4ccc(Cl)cc4)C3=O)o2)cc1Cl,86.4,13.1,0.6,71.1*,-16.2
CC(C)(C)OC(=O)N1CCC(C(=O)Nc2cccc(C(=O)N3CCCCC3)c2)CC1,nt,nt,nt,nt,-10.0
CC(C)NS(=O)(=O)c1ccc(NC(=S)NC(=O)c2cccc([N+](=O)[O-])c2)cc1,-1.2,1.7,0.5,12.5,48.3*
C(=N\C(/N=C/c1ccco1)c1ccco1)/c1ccco1,102.7*,3.2,0.4,107.5*,12.1
CC(=O)NC(c1ccccc1)c1cc(Cl)c2cccnc2c1O (stereo not drawn),21.5,nt,nt,3.6,3.1
